Laboratory results: PubChem BioAssay
Measured potencies and affinities stand elsewhere. Activity calls are given as the source filed them. Cut-off not given; nearly all actives show IC50 up to about 0.98 µM.

Molecular target: Calcium-dependent protein kinase 1 (Plasmodium falciparum (isolate 3D7)) (UniProt P62344)
Assay: PfCDPK1 kinase inhibitors, biochemical, TCAMS library (AID 1159585);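 further: inhibitors leave more ATP so luminescence rises with inhibition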
Conditions: recombinant PfCDPK1, Kinase-Glo ATP depletion luminescence

Calcium-dependent protein kinase 1 (Plasmodium falciparum (isolate 3D7)), sequence (P62344 whole entry, looked up): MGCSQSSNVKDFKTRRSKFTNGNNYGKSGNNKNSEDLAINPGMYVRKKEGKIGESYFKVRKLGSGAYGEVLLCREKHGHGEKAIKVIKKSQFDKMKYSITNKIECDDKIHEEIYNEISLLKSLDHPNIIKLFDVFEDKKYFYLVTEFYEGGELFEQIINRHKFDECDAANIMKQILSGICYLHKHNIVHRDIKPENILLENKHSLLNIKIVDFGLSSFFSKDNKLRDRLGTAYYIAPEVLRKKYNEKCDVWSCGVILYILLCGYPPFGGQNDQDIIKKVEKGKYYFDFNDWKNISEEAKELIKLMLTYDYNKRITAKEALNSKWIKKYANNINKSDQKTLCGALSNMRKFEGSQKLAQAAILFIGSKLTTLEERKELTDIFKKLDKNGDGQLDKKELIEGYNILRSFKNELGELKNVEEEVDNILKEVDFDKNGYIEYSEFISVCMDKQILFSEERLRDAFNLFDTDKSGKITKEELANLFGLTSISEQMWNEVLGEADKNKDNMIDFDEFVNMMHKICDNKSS

outcome, inactive:
CC(=O)N/N=C/[C@H](CCc1ccccc1)NC(=O)[C@H](CC(C)C)NC(=O)c1ccc(OCCN2CCOCC2)cc1
CN1CCN(Cc2ccc(-c3cc4nccc(Nc5ccc(Oc6ccccc6)cc5)c4cc3Cl)o2)CC1
Cc1ccc(NCc2cccc(F)c2)cc1S(=O)(=O)N[C@@H]1CCN(C#N)C1
COc1ccc(NC(=O)N2CCN(CCCCCNC(=O)/C=C/c3ccc(C(F)(F)F)cc3)CC2)cc1Cl
NC1=NC(c2ccccc2)(c2cccc(O)c2)C(=O)N1CCCc1ccccc1 (centres undefined)
COc1c(C2CCN(CCCCNC(=O)c3noc(-c4ccc(C#N)cc4)n3)CC2)ccc2c1CCCC2
Cc1noc(C)c1-c1ccc2c(Nc3ccccc3C(C)(C)C)c(C(=O)NCc3ccc(OC(C)C)cc3)cnc2c1
Cc1cc(=O)c(-c2ccc(Oc3cccc(C(F)(F)F)c3)cc2)c(C)[nH]1
O=c1cc(NCCCNCc2cc(Cl)cc(Cl)c2OCc2ccccc2)[nH]c2ccccc12
O=C(NCCCCN1CCC(c2ccc(OC(F)(F)F)cc2)CC1)c1ccc(NC(=O)c2ccc(Cl)cc2)cc1
Cc1cc(NCCC(=O)NCCc2ccccc2)nc(NCCc2ccc(F)cc2)n1
O=C(/C=C/c1ccc(Cl)c(Cl)c1)NC1CCN(Cc2ccc(O)cc2)CC1
c1ccc(Oc2cccc(Nc3ccnc4ccccc34)c2)cc1
Cc1cccc2[nH]c(-c3ccc(-c4cccc(NC(=O)NCc5cccc(F)c5)c4)cc3)nc12
